Test results taken from PubChem BioAssay (EPA / NIEHS).
The source made the active and inactive calls. How the source made its calls: active means hit-call score of the fitted dose curve at least 0.9, where 1 is the maximum; inactive means score below 0.9.

These compounds were tested against Transcriptional activator Myb (Homo sapiens) (UniProt P10242) (assay: ATG_Myb_CIS: Attagene CIS-FACTORIAL HepG2 Assay for human Myeloblastosis (Myb) Proto-Oncogene Transcription Factor (AID 2282986)). Settings: HepG2 Attagene CIS-FACTORIAL Myb reporter transcription; actives raise or lower the signal.
Chain of Transcriptional activator Myb (Homo sapiens) (P10242 whole entry, looked up): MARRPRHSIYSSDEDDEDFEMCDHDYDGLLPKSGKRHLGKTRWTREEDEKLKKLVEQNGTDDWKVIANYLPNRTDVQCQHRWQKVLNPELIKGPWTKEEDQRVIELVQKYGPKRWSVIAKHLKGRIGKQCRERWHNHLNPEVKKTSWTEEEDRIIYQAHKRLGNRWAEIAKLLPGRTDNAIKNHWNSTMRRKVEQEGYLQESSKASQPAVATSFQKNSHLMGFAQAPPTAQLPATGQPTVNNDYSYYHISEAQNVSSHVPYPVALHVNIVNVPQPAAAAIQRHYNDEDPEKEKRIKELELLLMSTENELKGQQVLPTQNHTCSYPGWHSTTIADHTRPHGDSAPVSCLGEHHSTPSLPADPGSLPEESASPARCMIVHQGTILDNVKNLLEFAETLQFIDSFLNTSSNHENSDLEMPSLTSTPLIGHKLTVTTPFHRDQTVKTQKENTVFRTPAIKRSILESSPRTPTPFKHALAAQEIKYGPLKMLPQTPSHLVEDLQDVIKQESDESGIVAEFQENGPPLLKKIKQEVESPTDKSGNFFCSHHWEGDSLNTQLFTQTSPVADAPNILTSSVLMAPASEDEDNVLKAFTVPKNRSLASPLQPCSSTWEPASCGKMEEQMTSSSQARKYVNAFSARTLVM
Description: ATG_CIS is a cell-based, multiplexed-readout assay that uses HepG2, a human liver cell line, with measurements taken at 24 hours after chemical dosing in a 24-well plate.ATG_Myb_CIS is one of 52 assay component(s) measured or calculated from the ATG_CIS assay. It is designed to make measurements of mRNA induction, a form of inducible reporter, as detected with fluorescence intensity signals by Reverse transcription polymerase chain reaction (RT-PCR) and Capillary electrophoresis technology.Data from the assay component ATG_Myb_CIS was analyzed into 1 assay endpoint. This assay endpoint, ATG_Myb_CIS, was analyzed with bidirectional fitting relative to DMSO as the negative control and baseline of activity. Using a type of inducible reporter, measures of mRNA for gain or loss-of-signal activity can be used to understand the reporter gene at the transcription factor-level as they relate to the gene MYB. Furthermore, this assay endpoint can be referred to as a primary readout, because this assay has produced multiple assay endpoints where this one serves a reporter gene function. To generalize the intended target to other relatable targets, this assay endpoint is annotated to the dna binding intended target family, where the subfamily is MYB proteins.
Human liver HepG2 cells are transiently transfected with multiple reporter transcription units (MRTUs) in 6-well plates using FuGene 6 reagent (Roche; 3 ml FuGene/1 mg DNA). The MRTU constructs are regulated by a cis-regulating element (promoter). […] A major difference between the CIS and TRANS system is that in CIS activities of endogenous TFs are measured, whereas the TRANS assay evaluates changes in activities of exogenous, chimeric NR-Gal4 proteins. […] At the end of 24 hour incubation, total RNA was isolated using TriZol reagent (Invitrogen). The isolated RNA is then reverse-transcribed using oligo(dT) primer and Mo-MLV reverse transcriptase (Invitrogen) with DNAse I (Ambion) treatment for 30 min. The one-tenth of the produced cDNA was amplified by PCR using Taq DNA polymerase (Invitrogen) and two reporter sequence-specific primers. The PCR products were fluorescently labeled by primer extension with 6-arboxyfluorescein (6-FAM) 5'-labeled reporter sequence-specific primer (2 min at 95 C, 20 s at 68 C and 10 min at 72 C) and these products were digested with 5U of HpaI (New England Biolabs) for 2h at 37 C. The fragments were purified using Qiaquick PCR columns (Qiagen), analyzed on an ABI 3130xL genetic analyzer (Applied Biosystems) with peak positions identified by using a set of X-rhodamine (ROX)-labeled MapMarker1000 molecular weight standards (BioVentures). The raw capillary electrophoresis data was processed using Attagraph software (Attagene).
For `OCCNCCO`, the outcome was “inactive”. With `S=P(N1CC1)(N1CC1)N1CC1` the outcome was “inactive”. With `c1ccc2cc3ccccc3cc2c1` the outcome was “inactive”. For `C[C@@H](Oc1ccc(CNC(=O)c2cccnc2Oc2ccc3c(c2)OCO3)c(F)c1)C(=O)O`, the outcome was “inactive”. In the case of `O=C(NO)C1(NS(=O)(=O)c2ccc(Oc3ccc(F)cc3)cc2)CCOCC1`, the outcome is reported as “inactive”. For `NNC(=O)c1ccncc1`, the outcome was “inactive”. With `CC(C)C(=O)Nc1ccc([N+](=O)[O-])c(C(F)(F)F)c1` the outcome was “inactive”. `NC(=O)N1c2ccccc2C=Cc2ccccc21` was tested, and the outcome was “inactive”. With `O=C(O)c1ccc2c(c1)nc(C(=O)NC1CCN(C3CC3)CC1)n2Cc1cc(-c2ccc(Cl)s2)on1` the outcome was “inactive”. With `CCCOc1ccc(S(=O)(=O)N2CCN(CC)CC2)cc1-c1nc2c(CC)n(Cc3ccccn3)nc2c(=O)[nH]1` the outcome was “inactive”. With `c1ccc2c(c1)-c1cccc3c1c-2cc1ccccc13` the outcome was “inactive”. For `CC[C@H](C)C(=O)O[C@H]1C[C@H](O)C=C2C=C[C@H](C)[C@H](CC[C@@H](O)C[C@@H](O)CC(=O)O)[C@H]21`, the outcome was “inactive”. With `CCN(CC)C(=S)SSC(=S)N(CC)CC` the AC50 was 162 µM (active). `CCCCCCCC/C=C\CCCCCCCC(=O)OC[C@@H](O)[C@H]1OC[C@H](O)[C@H]1O` was tested, and the outcome was “inactive”. With `CCCCCCCCN(C)C` the outcome was “inactive”. In the case of `CCCC(CCC)C(=O)O`, the outcome is reported as “inactive”. In the case of `CNC(C)=O`, the outcome is reported as “inactive”. `FC(F)(F)COC(OCC(F)(F)F)OCC(F)(F)F` was tested, and the outcome was “inactive”. `NCC(F)(F)C(F)(F)C(F)(F)C(F)(F)F` was tested, and the outcome was “inactive”. For `Cn1cc[nH]c1=S`, the outcome was “inactive”. For `Cc1nc(-c2ccccn2)ncc1C(=O)Nn1cc(C)c2cc(F)ccc21`, the outcome was “inactive”. With `C[C@]12C=CC(=O)C=C1CC[C@H]1[C@@H]3C[C@@H](O)[C@](O)(C(=O)CO)[C@@]3(C)C[C@H](O)[C@@]12F` the outcome was “inactive”. `FC(F)=C(F)C(F)(F)C(F)(F)C(F)(F)C(F)(F)C(F)(F)C(F)(F)F` was tested, and the outcome was “inactive”. For `O=S(=O)(O)CCC(F)(F)C(F)(F)C(F)(F)C(F)(F)C(F)(F)C(F)(F)F`, the outcome was “inactive”. In the case of `C[Si](C)(C)C(F)(F)C(F)(F)C(F)(F)F`, the outcome is reported as “inactive”. With `OCC(CO)(CO)CO` the outcome was “inactive”. `FC(F)C(F)(F)COCC1CO1` (stereo not given) was tested, and the outcome was “inactive”. With `CCCCC(CC)C(=O)OCCOCCOCCOC(=O)C(CC)CCCC` (stereo not given) the outcome was “inactive”. For `O=C(O)c1cccc(C(=O)O)c1`, the outcome was “inactive”. With `CCc1cccc(CC)c1N` the outcome was “inactive”. With `CCCCOC(=O)c1ccccc1` the outcome was “inactive”. In the case of `OCc1ccccc1`, the outcome is reported as “inactive”. With `NC(=O)NN=Cc1ccc([N+](=O)[O-])o1` the outcome was “inactive”. `OC[C@H]1O[C@@H]2O[C@H]3[C@H](O)[C@@H](O)[C@@H](O[C@H]4[C@H](O)[C@@H](O)[C@@H](O[C@H]5[C@H](O)[C@@H](O)[C@@H](O[C@H]6[C@H](O)[C@@H](O)[C@@H](O[C@H]7[C@H](O)[C@@H](O)[C@@H](O[C@H]1[C@H](O)[C@H]2O)O[C@@H]7CO)O[C@@H]6CO)O[C@@H]5CO)O[C@@H]4CO)O[C@@H]3CO` was tested, and the outcome was “inactive”. With `CCCc1ccccc1` the outcome was “inactive”. With `CCCCCCOC(=O)CC(CC(=O)OCCCCCC)(OC(=O)CCC)C(=O)OCCCCCC` the outcome was “inactive”. In the case of `CCCCCCCCCCCCCCO`, the AC50 is reported as 168 µM (active). For `Cn1c(=O)c2[nH]cnc2n(C)c1=O`, the outcome was “inactive”. With `CC1(C)C(=O)N(Cl)C(=O)N1Cl` the outcome was “inactive”. `O=S(=O)(O)c1ccc(N=Nc2c(O)ccc3cc(S(=O)(=O)O)ccc23)cc1` was tested, and the outcome was “inactive”.
